GalR3 antagonist = blocks the human galanin receptor 3; O60755; HEK293 GalR3-CNG cAMP membrane potential fluorescence; galR3 body fused to GalR1 C-terminus; inhibition, % at 3 µM; actives 0.44% (n = 360,000); AID 651719;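 active = inhibition above the screen-wide average plus 3 SD, cut at about 13% in these data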;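 also: forskolin and galanin both at EC90 stimulate the cells; cAMP rise reported by CNG channel membrane potential dye signal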
SRC2 inh = inhibits human steroid receptor coactivator 2; actives 0.17% (n = 370,000); HEK293 GAL4-SRC2 luciferase reporter, luminescence; inhibition, % at 9 µM; Q15596;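 active = inhibition above the mean inhibition of all tested compounds plus 3 SD, set per campaign, cut at about 52% in these data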
NCOA1 inh = inhibits human SRC1 coactivator | Q15788 | HEK293 GAL4-SRC1 luciferase reporter, luminescence | inhibition, % at 3.6 µM | actives 0.12% (n = 360,000);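 active = inhibition above the campaign mean plus 3 SD, with each screening campaign given its own cutoff, cut at about 60% in these data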
LRH-1 inv ag = inverse agonists of human LRH-1 (NR5A2) | actives 0.13% (n = 360,000) | inhibition, % at 3.6 µM | AID 602396 | HEK293T StAR-luciferase reporter, LRH-1 transfected, 24 h;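 active = inhibition above the mean inhibition of all tested compounds plus 3 SD, cut at about 73% in these data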
Target sequence (O00482 whole entry, looked up): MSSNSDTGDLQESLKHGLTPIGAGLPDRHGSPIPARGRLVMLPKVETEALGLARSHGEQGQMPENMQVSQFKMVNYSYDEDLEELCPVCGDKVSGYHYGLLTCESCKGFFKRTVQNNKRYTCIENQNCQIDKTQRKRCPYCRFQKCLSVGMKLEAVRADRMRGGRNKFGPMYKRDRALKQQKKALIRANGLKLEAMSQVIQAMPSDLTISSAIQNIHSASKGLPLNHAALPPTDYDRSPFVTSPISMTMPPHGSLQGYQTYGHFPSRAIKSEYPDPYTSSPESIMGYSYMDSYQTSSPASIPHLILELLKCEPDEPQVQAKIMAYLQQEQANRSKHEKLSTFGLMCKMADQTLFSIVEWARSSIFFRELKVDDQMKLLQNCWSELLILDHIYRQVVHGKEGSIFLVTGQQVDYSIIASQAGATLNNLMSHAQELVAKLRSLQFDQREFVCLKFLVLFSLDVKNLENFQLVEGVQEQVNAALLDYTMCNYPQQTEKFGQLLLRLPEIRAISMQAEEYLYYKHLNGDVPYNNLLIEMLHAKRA
SRC3 inh = inhibits human SRC3 coactivator; actives 0.17% (n = 360,000); inhibition, % at 3.6 µM; HEK293 GAL4-SRC3 luciferase reporter, luminescence; Q9Y6Q9;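 active = inhibition above a per-campaign cutoff, the mean of all compounds plus 3 SD, cut at about 60% in these data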;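 also: higher means less SRC3-driven luciferase light from the GAL4 reporter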
NR2F2 inh = NR2F2 (human) inhibition, primary screen | HEK293T NGFI-A luciferase reporter, luminescence | inhibition, % at 8.6 µM | actives 0.7% (n = 370,000) | P24468;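 active = inhibition above a per-plate cutoff, mean inhibition of test wells between control levels plus 3 SD, cut at about 38% in these data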;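 also: cells cotransfected with COUP-TFII expression vector driving the NGFI-A reporter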
Hits are given with their value; 0 = inactive; - = not tested or not shown. In the library only some 1.1% were active in any assay of this set; here they are far more common.

SMILES	GalR3 antagonist	SRC2 inh	NCOA1 inh	LRH-1 inv ag	SRC3 inh	NR2F2 inh
CN(C)c1ccc(C=c2c3ccccc3n3c2c2ccccc2[n+]3C)cc1	0	0	0	73	0	51
CC(=O)n1cc(N(C(=O)CCl)c2ccc([N+](=O)[O-])cc2)c2ccccc21	0	56	0	0	0	0
CC(C)C[C@H]1COc2cc(Br)ccc2S(=O)(=O)N1Cc1cn(Cc2ccc(C(F)(F)F)cc2)nn1	-	0	-	-	-	0
CC[n+]1c(/C=C/N(C)c2ccccc2)n(-c2ccccc2)c2ccc(-c3nc4ccccc4s3)cc21	-	-	82	90	83	-
c1ccc(CN2CCN(c3ncnc4c3[nH]c3ccccc34)CC2)cc1	60	0	0	0	0	74
O=C(NC1CCCCC1)C(c1cccnc1)N(C(=O)CCl)c1ccccc1Cl (stereo unspecified)	0	59	0	0	0	0
C[C@H]1[C@@H](NC(=O)Cc2ccsc2)CC[C@@]23CCCN2C(=O)CCC[C@@H]13	-	-	-	-	-	0
COc1ccc(C(C(=O)NC2CCCCC2)N(C(=O)CCl)c2ccc(OC)cc2)cc1 (stereo unspecified)	-	-	0	0	0	-
CCOC(=O)c1ccccc1NC(=O)c1cc(S(=O)(=O)N2CCOCC2)ccc1F	13	0	0	0	0	0
COc1cccc(C(=O)Oc2cc3c4c(c2)C(C)=CC(C)(C)N4C(=O)C3=O)c1	24	0	0	0	0	0
Brc1ccc(N/N=C(/N=Nc2nn[nH]n2)c2ccccc2)cc1	0	0	0	0	63	0
O/N=C/c1cc(Br)ccc1OCc1ccc(F)cc1	0	0	0	0	0	0
NNC(=O)COc1ccc(F)cc1	0	0	0	0	0	0
C=C1C(=O)C2=CC1CCC(=O)C1(C)CCC(OC(C)=O)C(C)(C)C1CC2O (stereo unspecified)	0	0	0	0	64	0
Cc1nc2cc(-c3ccc(Cl)cc3)nn2c(C)c1CCC(=O)NC(C)c1ccc2c(c1)OCCO2 (stereo unspecified)	0	73	0	0	0	0
C#CCN1CC(N(C)CCOC(=O)c2occ3ccccc23)CS1(=O)=O (stereo unspecified)	-	0	-	-	-	0
O=C(NC1CCCCC1)C(c1cccnc1)N(C(=O)CCl)c1ccc(F)cc1 (stereo unspecified)	0	0	0	0	69	0
O=C(CCl)N1N=C(c2cccs2)CC1c1ccco1 (stereo unspecified)	0	60	0	0	0	0
O=C(c1nnsc1S(=O)(=O)c1ccc(Cl)cc1)N1CCOCC1	22	0	0	0	0	0
COC(=O)c1cn(-c2ccc3c(c2)[C@@]2(CC(=O)N(C)C2c2ccccc2)C(=O)N3CC(C)C)nn1 (stereo partly specified)	-	0	-	-	-	0
CCOC(=O)Cn1cc(CN2CCS(=O)(=O)N(Cc3ccccc3)C(C(=O)OC)C2)nn1 (stereo unspecified)	-	0	-	-	-	0
CCc1ccc(/C=C2\SC(=S)N(CCCC(=O)Nc3cc(C)on3)C2=O)cc1	0	77	0	0	0	0
CCCC(=O)Nc1cccc(NC(=O)c2ccccc2Br)c1	0	52	0	0	0	0
C[C@H](O)[C@@H]1CN2CCc3ccc(-c4ccc5c(c4)OCO5)cc3[C@@H]2C[C@@H]1N(C)C(=O)c1cccc(Cl)c1	0	0	-	-	-	0
NC(=O)c1cccc(-c2cnc(N)c(C(=O)c3cccnc3)n2)c1	-	-	75	0	63	-
SMILES	GalR3 antagonist	SRC2 inh	NCOA1 inh	LRH-1 inv ag	SRC3 inh	NR2F2 inh
COC(=O)[C@H](CC(C)C)N(CCc1cn(Cc2ccc(C)cc2)nn1)S(=O)(=O)c1ccc(F)cc1Br	-	0	-	-	-	0
COc1cccc(/C=C2/SC(=S)N(CCCC(=O)Nc3ccc(O)cc3)C2=O)c1	0	53	0	0	0	0
CC(CCN1CCC(C(O)(c2ccccc2)c2ccccc2)CC1)Oc1cccc(C(F)(F)F)c1 (stereo unspecified)	-	0	-	-	-	0
CN(c1ncnc(N)c1[N+](=O)[O-])C1CCCCC1	0	57	71	0	63	0
S=C1Cc2ccccc2N1	0	67	0	0	0	60
C=CCN1[C@@H](Cc2ccccc2)COc2cccc(N3CCCC3)c2S1(=O)=O	-	0	-	-	-	0
COc1ccc(Nc2nc(N3CCCC3)c3ccccc3n2)cc1	0	0	0	0	0	0
CC[C@@H](C(=O)[C@@H](C)[C@@H](O)[C@H](C)[C@@H]1O[C@@H]([C@@H](CC)C(=O)O)CC[C@@H]1C)[C@H]1O[C@]2(C=C[C@@H](O)[C@]3(CC[C@@](C)([C@H]4CC[C@](O)(CC)[C@H](C)O4)O3)O2)[C@H](C)C[C@@H]1C	0	0	0	86	62	45
O=C(/C=C/c1ccc(Cl)cc1)NC(=S)Nc1ccc(NC(=O)c2ccco2)cc1	0	0	68	0	0	0
COc1cc2c(cc1OC)/C(=C/C(=O)c1ccc(F)cc1)NCC2	15	0	0	0	0	0
COc1ccc(/C=C/C(=O)Nc2ccccc2)cc1S(=O)(=O)N1CCOCC1	0	0	0	0	0	0
COc1ccc(C(C(=O)NC2CCCCC2)N(C(=O)CCl)c2cccc(Cl)c2)cc1 (stereo unspecified)	0	0	0	0	69	0
Cc1ccc(C(=O)N(C)[C@H]2C[C@H]3c4[nH]c5c(-c6ccc7c(c6)OCO7)cccc5c4CCN3C[C@H]2[C@H](C)O)cc1	-	0	-	-	-	0
O=C(Nc1ncc([N+](=O)[O-])s1)c1ccc2c(c1)OCO2	0	0	0	0	0	0
CCOc1ccc(N(CC(=O)Nc2ccccc2C)S(=O)(=O)c2c(C)[nH]c(=O)[nH]c2=O)cc1	0	0	0	0	0	0
CN(CCCOC(=O)c1cc2ccccc2o1)C1CN(Cc2cn(Cc3ccccc3C(F)(F)F)nn2)S(=O)(=O)C1 (stereo unspecified)	-	0	-	-	-	0
COc1ccc(NC(=O)C2CCN(c3nc(-c4ccc(OC)cc4)no3)CC2)cc1	-	0	0	0	0	0
COc1ccc(C(=O)Oc2cc3c4c(c2)C(C)=CC(C)(C)N4C(=O)C3=O)cc1OC	0	0	0	0	0	0
CN1CCN(C(=S)NC(=O)c2ccc(Br)cc2)CC1	0	0	0	0	0	0
O=C(c1c(F)cccc1F)N1CCC(Oc2cccnc2)CC1	-	0	-	-	-	0
CCCCN(CC)c1nc(-c2ccncc2)nc2ccccc12	0	0	0	0	0	0
CN(Cc1ccccc1)C1=CC(=[N+]2CCCCC2)CC(C)(C)C1	42	0	61	84	72	75
O=C(CCl)NC(Cc1ccccc1)c1ccccc1 (stereo unspecified)	0	57	0	0	0	0
C=CC[n+]1ccc(/C=C2\C=Cc3cc(C)ccc3N2CC)c2ccccc21	-	-	0	86	73	-
Cc1nc(N2CCOCC2)c2c(C)c(C(=O)Nc3ccccc3Cl)sc2n1	0	0	0	0	0	0
SMILES	GalR3 antagonist	SRC2 inh	NCOA1 inh	LRH-1 inv ag	SRC3 inh	NR2F2 inh
CC(C)(C)c1nnc(N/N=C/c2ccccc2O)n(N)c1=O	0	0	70	0	79	0
CCc1ccc(/C=C2\SC(=S)N(CCCC(=O)NC3=NCCS3)C2=O)cc1	0	55	0	0	0	0
O=C1CC2c3cc(Br)ccc3CCN2C(=O)CN1Cc1ccccc1 (stereo unspecified)	0	0	-	-	-	0
O=C(N/N=C/c1ccc(O)cc1O)c1ccc(CN2C(=O)c3cccc4cccc2c34)cc1	0	0	0	0	68	0
CC1=NN(c2cccc(F)c2)C(=O)/C1=C/c1ccc(N(C)C)cc1	0	0	0	0	0	0
Cc1nc(NC(=O)C(C)(C)C)sc1-c1nc(N)sc1-n1cc(-c2ccccc2)nn1	0	0	-	0	-	0
COc1ccc(NC(=O)c2ccc(CN3CCc4ccccc4C3)cc2)c(OC)c1	0	0	0	0	0	0
